# Test results as given in PMC11006913.
# Where a chain is given by its changes, count along the chain named.
# What was measured:
# Test in all cases: PBM; 200 nM protein, PBS
# Conditions in all cases: dsDNA, one strand shown
# CRX [1] = target: CRX (Homo sapiens, UniProt O43186 26-111)
# CRX [2] = target: CRX (Homo sapiens, UniProt O43186 26-111, E42D)
# NKX2-6 [3] = target: T1, NKX2-6 (Homo sapiens, UniProt A6NCS4 118-204)
# T1 sequence: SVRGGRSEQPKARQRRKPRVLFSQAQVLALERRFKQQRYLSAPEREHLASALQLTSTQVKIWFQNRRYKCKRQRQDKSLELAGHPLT
# NKX2-6 [4] = target: T2, NKX2-6 (Homo sapiens, UniProt A6NCS4 118-204, F151L)
# T2 sequence: T1 sequence with F34L
# CRX [5] = target: CRX (Homo sapiens, UniProt O43186 26-111, R41L)
# PITX2 = PITX2 (Homo sapiens, UniProt Q99697 72-157)
# HOXD13 [6] = target: HOXD13 (Homo sapiens, UniProt P35453 263-343, T313R)
# HOXD13 [7] = target: HOXD13 (Homo sapiens, UniProt P35453 263-343)
# HOXD13 [8] = target: HOXD13 (Homo sapiens, UniProt P35453 263-343, T313A)
# ALX1 [9] = target: ALX1 (Homo sapiens, UniProt Q15699 118-204, L144V)
# ALX1 [10] = target: ALX1 (Homo sapiens, UniProt Q15699 118-204, L144R)
# ALX1 [11] = target: ALX1 (Homo sapiens, UniProt Q15699 118-204)
# ALX3 [12] = target: ALX3 (Homo sapiens, UniProt O95076 139-225, N203Q)
# ALX3 [13] = target: ALX3 (Homo sapiens, UniProt O95076 139-225)
# ALX3 [14] = target: ALX3 (Homo sapiens, UniProt O95076 139-225, L168Q)
# ALX3 [15] = target: ALX3 (Homo sapiens, UniProt O95076 139-225, L168V)
# ALX3 [16] = target: ALX3 (Homo sapiens, UniProt O95076 139-225, N203S)
# PROP1 [17] = target: PROP1 (Homo sapiens, UniProt O75360 56-141)
# PROP1 [18] = target: PROP1 (Homo sapiens, UniProt O75360 56-141, F88S)
# MSX2 [19] = target: MSX2 (Homo sapiens, UniProt P35548 130-214, R199I)
# MSX2 [20] = target: MSX2 (Homo sapiens, UniProt P35548 130-214)
# MSX2 [21] = target: MSX2 (Homo sapiens, UniProt P35548 130-214, F161Y)
# Chain of MSX2 (Homo sapiens, UniProt P35548 130-214, F161Y) (P35548 130-214 F161Y): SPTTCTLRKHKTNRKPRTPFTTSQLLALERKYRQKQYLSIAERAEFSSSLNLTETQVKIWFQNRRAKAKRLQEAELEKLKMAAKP
# Chain of ALX3 (Homo sapiens, UniProt O95076 139-225) (O95076 139-225): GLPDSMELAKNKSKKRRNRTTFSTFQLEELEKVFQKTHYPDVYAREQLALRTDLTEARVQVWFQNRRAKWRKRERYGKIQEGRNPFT
# Chain of CRX (Homo sapiens, UniProt O43186 26-111, R41L) (O43186 26-111 R41L): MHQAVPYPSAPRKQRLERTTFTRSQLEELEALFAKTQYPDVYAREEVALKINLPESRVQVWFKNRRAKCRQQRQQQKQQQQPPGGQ
# Chain of ALX3 (Homo sapiens, UniProt O95076 139-225, N203Q) (O95076 139-225 N203Q): as the sequence (O95076 139-225) above, with N65Q counted along it
# Chain of CRX (Homo sapiens, UniProt O43186 26-111, E42D) (O43186 26-111 E42D): as the sequence (O43186 26-111 R41L) above, with L16R, E17D counted along it
# Chain of ALX3 (Homo sapiens, UniProt O95076 139-225, L168Q) (O95076 139-225 L168Q): as the sequence (O95076 139-225) above, with L30Q counted along it
# Chain of ALX3 (Homo sapiens, UniProt O95076 139-225, L168V) (O95076 139-225 L168V): as the sequence (O95076 139-225) above, with L30V counted along it
# Chain of CRX (Homo sapiens, UniProt O43186 26-111) (O43186 26-111): as the sequence (O43186 26-111 R41L) above, with L16R counted along it
# Chain of ALX3 (Homo sapiens, UniProt O95076 139-225, N203S) (O95076 139-225 N203S): as the sequence (O95076 139-225) above, with N65S counted along it
# Chain of HOXD13 (Homo sapiens, UniProt P35453 263-343, T313R) (P35453 263-343 T313R): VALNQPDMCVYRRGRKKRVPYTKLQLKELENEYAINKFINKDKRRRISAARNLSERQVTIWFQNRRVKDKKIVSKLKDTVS
# Chain of ALX1 (Homo sapiens, UniProt Q15699 118-204, L144V) (Q15699 118-204 L144V): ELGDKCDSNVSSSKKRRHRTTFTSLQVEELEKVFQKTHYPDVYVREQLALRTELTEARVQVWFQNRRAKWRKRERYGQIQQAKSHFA
# Chain of HOXD13 (Homo sapiens, UniProt P35453 263-343, T313A) (P35453 263-343 T313A): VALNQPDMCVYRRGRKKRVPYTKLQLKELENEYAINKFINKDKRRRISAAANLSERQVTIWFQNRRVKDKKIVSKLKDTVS
# Chain of MSX2 (Homo sapiens, UniProt P35548 130-214) (P35548 130-214): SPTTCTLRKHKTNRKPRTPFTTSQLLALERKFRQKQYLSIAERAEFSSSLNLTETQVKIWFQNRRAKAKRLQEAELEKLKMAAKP
# Chain of PROP1 (Homo sapiens, UniProt O75360 56-141) (O75360 56-141): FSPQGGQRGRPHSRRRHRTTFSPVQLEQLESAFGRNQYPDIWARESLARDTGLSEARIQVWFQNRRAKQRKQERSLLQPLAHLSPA
# Chain of ALX1 (Homo sapiens, UniProt Q15699 118-204, L144R) (Q15699 118-204 L144R): as the sequence (Q15699 118-204 L144V) above, with V27R counted along it
# Chain of ALX1 (Homo sapiens, UniProt Q15699 118-204) (Q15699 118-204): as the sequence (Q15699 118-204 L144V) above, with V27L counted along it
# Chain of HOXD13 (Homo sapiens, UniProt P35453 263-343) (P35453 263-343): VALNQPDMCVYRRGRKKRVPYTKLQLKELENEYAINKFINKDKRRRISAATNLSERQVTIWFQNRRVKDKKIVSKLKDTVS
# Chain of MSX2 (Homo sapiens, UniProt P35548 130-214, R199I) (P35548 130-214 R199I): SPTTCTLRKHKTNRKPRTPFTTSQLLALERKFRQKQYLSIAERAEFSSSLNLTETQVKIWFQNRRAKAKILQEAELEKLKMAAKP
# Chain of PROP1 (Homo sapiens, UniProt O75360 56-141, F88S) (O75360 56-141 F88S): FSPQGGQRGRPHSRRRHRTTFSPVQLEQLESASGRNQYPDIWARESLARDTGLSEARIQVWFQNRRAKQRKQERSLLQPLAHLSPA
sequence,measurement,setting,value
ACGCCAGC,binding signal,CRX [1],"8.41 upbm affinity estimate (log intensity, higher = more binding, comparable within an allelic series)"
same,binding signal,CRX [2],"8.28 upbm affinity estimate (log intensity, higher = more binding, comparable within an allelic series)"
same,binding signal,NKX2-6 [3],"9.57 upbm affinity estimate (log intensity, higher = more binding, comparable within an allelic series)"
same,binding signal,NKX2-6 [4],"9.3 upbm affinity estimate (log intensity, higher = more binding, comparable within an allelic series)"
same,binding signal,CRX [5],"8.46 upbm affinity estimate (log intensity, higher = more binding, comparable within an allelic series)"
CGGCTTAA,binding signal,CRX [1],"12.9 upbm affinity estimate (log intensity, higher = more binding, comparable within an allelic series)"
same,binding signal,CRX [2],"12.8 upbm affinity estimate (log intensity, higher = more binding, comparable within an allelic series)"
same,binding signal,PITX2,"12.5 upbm affinity estimate (log intensity, higher = more binding, comparable within an allelic series)"
CACGCTCC,binding signal,CRX [1],"8.3 upbm affinity estimate (log intensity, higher = more binding, comparable within an allelic series)"
same,binding signal,CRX [2],"8.47 upbm affinity estimate (log intensity, higher = more binding, comparable within an allelic series)"
same,binding signal,HOXD13 [6],"9.56 upbm affinity estimate (log intensity, higher = more binding, comparable within an allelic series)"
same,binding signal,HOXD13 [7],"9.55 upbm affinity estimate (log intensity, higher = more binding, comparable within an allelic series)"
same,binding signal,HOXD13 [8],"9.79 upbm affinity estimate (log intensity, higher = more binding, comparable within an allelic series)"
same,binding signal,CRX [5],"8.41 upbm affinity estimate (log intensity, higher = more binding, comparable within an allelic series)"
AAATCTGC,binding signal,CRX [1],"10.8 upbm affinity estimate (log intensity, higher = more binding, comparable within an allelic series)"
same,binding signal,CRX [2],"10.6 upbm affinity estimate (log intensity, higher = more binding, comparable within an allelic series)"
same,binding signal,ALX1 [9],"8.09 upbm affinity estimate (log intensity, higher = more binding, comparable within an allelic series)"
same,binding signal,ALX1 [10],"8 upbm affinity estimate (log intensity, higher = more binding, comparable within an allelic series)"
same,binding signal,CRX [5],"10.6 upbm affinity estimate (log intensity, higher = more binding, comparable within an allelic series)"
same,binding signal,ALX1 [11],"8.23 upbm affinity estimate (log intensity, higher = more binding, comparable within an allelic series)"
AGGTGCGG,binding signal,CRX [1],"8.42 upbm affinity estimate (log intensity, higher = more binding, comparable within an allelic series)"
same,binding signal,CRX [2],"8.46 upbm affinity estimate (log intensity, higher = more binding, comparable within an allelic series)"
same,binding signal,ALX3 [12],"7.78 upbm affinity estimate (log intensity, higher = more binding, comparable within an allelic series)"
same,binding signal,ALX3 [13],"7.66 upbm affinity estimate (log intensity, higher = more binding, comparable within an allelic series)"
same,binding signal,ALX3 [14],"7.81 upbm affinity estimate (log intensity, higher = more binding, comparable within an allelic series)"
same,binding signal,ALX3 [15],"7.75 upbm affinity estimate (log intensity, higher = more binding, comparable within an allelic series)"
same,binding signal,CRX [5],"8.35 upbm affinity estimate (log intensity, higher = more binding, comparable within an allelic series)"
same,binding signal,ALX3 [16],"7.79 upbm affinity estimate (log intensity, higher = more binding, comparable within an allelic series)"
GTTGGCCA,binding signal,CRX [1],"8.35 upbm affinity estimate (log intensity, higher = more binding, comparable within an allelic series)"
same,binding signal,CRX [2],"8.33 upbm affinity estimate (log intensity, higher = more binding, comparable within an allelic series)"
same,binding signal,PITX2,"8.06 upbm affinity estimate (log intensity, higher = more binding, comparable within an allelic series)"
same,binding signal,CRX [5],"8.24 upbm affinity estimate (log intensity, higher = more binding, comparable within an allelic series)"
CTAATCTC,binding signal,CRX [1],"13 upbm affinity estimate (log intensity, higher = more binding, comparable within an allelic series)"
same,binding signal,CRX [2],"13 upbm affinity estimate (log intensity, higher = more binding, comparable within an allelic series)"
same,binding signal,PITX2,"12.6 upbm affinity estimate (log intensity, higher = more binding, comparable within an allelic series)"
same,binding signal,PROP1 [17],"8.84 upbm affinity estimate (log intensity, higher = more binding, comparable within an allelic series)"
same,binding signal,PROP1 [18],"7.25 upbm affinity estimate (log intensity, higher = more binding, comparable within an allelic series)"
same,binding signal,CRX [5],"12.7 upbm affinity estimate (log intensity, higher = more binding, comparable within an allelic series)"
CGACTCGC,binding signal,CRX [1],"8.13 upbm affinity estimate (log intensity, higher = more binding, comparable within an allelic series)"
same,binding signal,CRX [2],"8.24 upbm affinity estimate (log intensity, higher = more binding, comparable within an allelic series)"
same,binding signal,ALX3 [12],"7.77 upbm affinity estimate (log intensity, higher = more binding, comparable within an allelic series)"
same,binding signal,ALX3 [13],"7.61 upbm affinity estimate (log intensity, higher = more binding, comparable within an allelic series)"
same,binding signal,ALX3 [14],"7.85 upbm affinity estimate (log intensity, higher = more binding, comparable within an allelic series)"
same,binding signal,ALX3 [15],"7.71 upbm affinity estimate (log intensity, higher = more binding, comparable within an allelic series)"
same,binding signal,CRX [5],"8.21 upbm affinity estimate (log intensity, higher = more binding, comparable within an allelic series)"
same,binding signal,ALX3 [16],"7.81 upbm affinity estimate (log intensity, higher = more binding, comparable within an allelic series)"
GATTAAGC,binding signal,CRX [1],"13.1 upbm affinity estimate (log intensity, higher = more binding, comparable within an allelic series)"
same,binding signal,CRX [2],"13.1 upbm affinity estimate (log intensity, higher = more binding, comparable within an allelic series)"
same,binding signal,PITX2,"12.7 upbm affinity estimate (log intensity, higher = more binding, comparable within an allelic series)"
same,binding signal,CRX [5],"12.6 upbm affinity estimate (log intensity, higher = more binding, comparable within an allelic series)"
GAGACTGC,binding signal,CRX [1],"8.28 upbm affinity estimate (log intensity, higher = more binding, comparable within an allelic series)"
same,binding signal,CRX [2],"8.22 upbm affinity estimate (log intensity, higher = more binding, comparable within an allelic series)"
same,binding signal,ALX3 [12],"7.74 upbm affinity estimate (log intensity, higher = more binding, comparable within an allelic series)"
same,binding signal,ALX3 [13],"7.6 upbm affinity estimate (log intensity, higher = more binding, comparable within an allelic series)"
same,binding signal,ALX3 [14],"7.71 upbm affinity estimate (log intensity, higher = more binding, comparable within an allelic series)"
same,binding signal,ALX3 [15],"7.72 upbm affinity estimate (log intensity, higher = more binding, comparable within an allelic series)"
same,binding signal,CRX [5],"8.35 upbm affinity estimate (log intensity, higher = more binding, comparable within an allelic series)"
same,binding signal,ALX3 [16],"7.73 upbm affinity estimate (log intensity, higher = more binding, comparable within an allelic series)"
GGCTTAAC,binding signal,CRX [1],"12.7 upbm affinity estimate (log intensity, higher = more binding, comparable within an allelic series)"
same,binding signal,CRX [2],"12.6 upbm affinity estimate (log intensity, higher = more binding, comparable within an allelic series)"
same,binding signal,PITX2,"12.7 upbm affinity estimate (log intensity, higher = more binding, comparable within an allelic series)"
same,binding signal,CRX [5],"12.1 upbm affinity estimate (log intensity, higher = more binding, comparable within an allelic series)"
CGCGCCAG,binding signal,CRX [1],"8.61 upbm affinity estimate (log intensity, higher = more binding, comparable within an allelic series)"
same,binding signal,CRX [2],"8.52 upbm affinity estimate (log intensity, higher = more binding, comparable within an allelic series)"
same,binding signal,MSX2 [19],"9.5 upbm affinity estimate (log intensity, higher = more binding, comparable within an allelic series)"
same,binding signal,MSX2 [20],"9.73 upbm affinity estimate (log intensity, higher = more binding, comparable within an allelic series)"
same,binding signal,MSX2 [21],"9.71 upbm affinity estimate (log intensity, higher = more binding, comparable within an allelic series)"
same,binding signal,CRX [5],"8.44 upbm affinity estimate (log intensity, higher = more binding, comparable within an allelic series)"
